± gives the standard deviation.
Legend:
Conditions in all cases: modulator concentration 10 µM
[1] = system: RAW-Dual (murine macrophage reporter line); assay: NF-kB reporter (SEAP) activity fold change vs agonist alone; higher = enhanced NF-kB activity
Outline: (§1)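 Compound reached 10 μM final in each well by pin transfer, onto RAW-Dual murine macrophage reporter cells seeded at 50 000 per well in 384-well plates. After 1 hour at 37 °C, the cells were stimulated overnight with a PRR agonist. SEAP in the supernatant was read with QUANTI-Blue at 620 nm absorbance for NF-κB, and Lucia luciferase was read with QUANTI-Luc luminescence for IRF. Each signal was turned into fold change against the mean agonist-only control on the same plate, and two replicate plates were averaged with propagated errors.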

[2] = system: RAW-Dual (murine macrophage reporter line); assay: IRF reporter (Lucia luciferase) activity fold change vs agonist alone; higher = enhanced IRF activity
Outline: as §1

[3] = system: RAW-Dual (murine macrophage reporter line); assay: viability score (confluency relative to resting cells, overnight) (fraction); higher = more viable, active = viable (0.7 or more)
Outline: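 RAW-Dual macrophages in 384-well plates were exposed overnight to compound at 10 μM final. Confluency was imaged with IncuCyte, and two confluency masks were generated with IncuCyte software over all imaged wells. The viability score is confluency expressed relative to resting cells. Compounds were called viable if both masks exceeded 70% of resting cells.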

[4] = agonist: CpG ODN 1826 0.5 ug/mL

| Compound | NF-kB reporter [1, 4] | NF-kB reporter ([1]; agonist: LPS 0.1 ug/mL) | NF-kB reporter ([1]; agonist: MPLA […]) | IRF reporter ([2]; agonist: 3'3'-cGAMP 10 ug/mL) | IRF reporter ([2]; agonist: LPS 0.1 ug/mL) | IRF reporter ([2]; agonist: MPLA […]) | viability score [3] |
| --- | --- | --- | --- | --- | --- | --- | --- |
| O=C(COCc1ccccc1)NC1CCC(F)(F)CC1 | 0.891 ± 0.068 | 1.03 ± 0.14 | 0.777 ± 0.057 | 0.643 ± 0.036 | 1.1 ± 0.069 | 1.02 ± 0.36 | 1.01 (active) |
| O=C(Nc1nccs1)c1ccc2c(c1)C(=O)N(C1CCCCC1)C2=O | 1.09 ± 0.086 | 1.05 ± 0.096 | 0.878 ± 0.052 | 0.979 ± 0.032 | 1.57 ± 0.22 | 1.21 ± 0.21 | 1 (active) |
| Cc1cc(OCC(=O)NCCn2nc(C3CC3)ccc2=O)cc(C)c1Cl | 0.861 ± 0.2 | 1 ± 0.055 | 1.01 ± 0.064 | 0.956 ± 0.039 | 0.823 ± 0.14 | 1.01 ± 0.26 | 0.778 (active) |
| CCSc1nnc(NC(=O)C2CC3CCC2C3)s1 (centres undefined) | 0.941 ± 0.058 | 0.969 ± 0.06 | 0.884 ± 0.06 | 1.29 ± 0.098 | 1.4 ± 0.092 | 1.09 ± 0.1 | 0.94 (active) |
| CCOc1ccc2nc(S(N)(=O)=O)sc2c1 | 0.804 ± 0.2 | 1.02 ± 0.051 | 0.985 ± 0.067 | 0.855 ± 0.029 | 0.897 ± 0.11 | 0.953 ± 0.2 | 1.01 (active) |
| CN(C(=O)COc1coc(CN2CCN(c3ccccc3)CC2)cc1=O)c1ccccc1 | 0.931 ± 0.052 | 0.933 ± 0.06 | 0.977 ± 0.057 | 0.97 ± 0.034 | 1.18 ± 0.12 | 0.986 ± 0.088 | 1 (active) |
| O=S(=O)(Nc1nc2ccccc2nc1Nc1ccc2c(c1)OCCO2)c1cccs1 | 0.985 ± 0.078 | 1.02 ± 0.065 | 1.13 ± 0.1 | 0.85 ± 0.028 | 1.29 ± 0.2 | 1.05 ± 0.098 | 0.99 (active) |
| CCC(O)=C(C#N)c1nc2ccccc2n1C | 1.12 ± 0.12 | 0.938 ± 0.061 | 1.18 ± 0.064 | 0.792 ± 0.033 | 1.02 ± 0.07 | 1.37 ± 0.15 | 0.995 (active) |
| COc1ccccc1-c1nnc(NC(=O)c2cc(C)nn2C)o1 | 1.08 ± 0.11 | 1 ± 0.079 | 1.01 ± 0.08 | 0.945 ± 0.034 | 0.965 ± 0.064 | 0.953 ± 0.17 | 0.998 (active) |
| Cc1cccc(C(=O)N2N=C(C3CCCCC3)CC2(O)C(F)(F)F)c1O (centres undefined) | 0.735 ± 0.057 | 0.839 ± 0.064 | 0.955 ± 0.089 | 0.939 ± 0.046 | 1.4 ± 0.093 | 1.52 ± 0.14 | 1.01 (active) |
| CCC1SC(=NN=Cc2cccc3ccccc23)NC1=O (centres undefined) | 1.08 ± 0.14 | 0.974 ± 0.087 | 0.972 ± 0.044 | 0.92 ± 0.034 | 1.01 ± 0.085 | 0.974 ± 0.2 | 1 (active) |
| CCC(c1ccc(O)cc1)C(CC)c1ccc(O)cc1 (centres undefined) [Prestw-699] | 0.567 ± 0.043 | 0.883 ± 0.068 | 1.02 ± 0.1 | 0.75 ± 0.13 | 0.84 ± 0.11 | 1.06 ± 0.16 | 0.181 (inactive) |
| COc1ccc(N(CC(=O)Nc2ccccc2C(F)(F)F)S(C)(=O)=O)cc1Cl | 0.96 ± 0.075 | 1.02 ± 0.097 | 0.979 ± 0.045 | 0.961 ± 0.17 | 1.02 ± 0.045 | 1.02 ± 0.19 | 1 (active) |
| O=C(O)c1cc(O)ccc1O | 0.972 ± 0.11 | 1.03 ± 0.055 | 0.977 ± 0.023 | 1.03 ± 0.078 | 0.969 ± 0.032 | 0.932 ± 0.11 | 0.996 (active) |
| Fc1ccccc1C=NNc1nc(-c2ccccc2)cc(-c2ccccc2)n1 | 1.03 ± 0.25 | 1.19 ± 0.094 | 1.05 ± 0.17 | 1.01 ± 0.028 | 1.14 ± 0.15 | 1.51 ± 0.37 | 1 (active) |
| CC(C)c1ccccc1NC(=O)C1COCC(=O)N1Cc1ccccc1 (centres undefined) | 0.983 ± 0.063 | 0.996 ± 0.15 | 1.08 ± 0.058 | 0.985 ± 0.074 | 1.15 ± 0.26 | 1.29 ± 0.51 | 0.979 (active) |
| FC(F)(F)c1ccnc(NC2CCN(c3ncnc4c3CCCC4)CC2)n1 | 0.884 ± 0.083 | 1.35 ± 0.11 | 1.86 ± 0.081 | 1.21 ± 0.069 | 1.65 ± 0.16 | 1.59 ± 0.18 | 0.318 (inactive) |
| CCc1c(C)[nH]c2c1C(=O)C(CN1CCOCC1)CC2.Cl (centres undefined) | 0.108 ± 0.0046 | 0.221 ± 0.024 | 0.714 ± 0.042 | 0.752 ± 0.039 | 1.5 ± 0.24 | 1.4 ± 0.43 | 0.855 (active) |
| Cc1ccc(OCCOc2ncnc3ccccc23)c(Cl)c1 | 1.02 ± 0.11 | 1.02 ± 0.078 | 1.23 ± 0.049 | 0.916 ± 0.094 | 1 ± 0.12 | 0.875 ± 0.18 | 1 (active) |
| COC(CNS(=O)(=O)Cc1ccccc1)c1ccc(Cl)s1 (centres undefined) | 0.959 ± 0.056 | 1.02 ± 0.084 | 0.922 ± 0.052 | 1.24 ± 0.1 | 1.12 ± 0.071 | 1.16 ± 0.35 | 0.639 (inactive) |
| Cc1cc(CNC(=O)CCc2ccc(C(F)(F)F)cc2)c(C)o1 | 1.09 ± 0.061 | 1.01 ± 0.089 | 0.877 ± 0.038 | 1.2 ± 0.069 | 1.14 ± 0.068 | 1.25 ± 0.33 | 0.957 (active) |
| Cc1cc2nc3sc(=Cc4ccccc4OCc4ccc(Cl)cc4Cl)c(=O)n3c2cc1C | 0.975 ± 0.088 | 1.07 ± 0.069 | 0.962 ± 0.072 | 0.99 ± 0.034 | 1.47 ± 0.18 | 1.14 ± 0.12 | 0.999 (active) |
| O=C(NCCN1CCOCC1)c1ccc(Cl)cc1 | 1.37 ± 0.2 | 1.13 ± 0.3 | 0.953 ± 0.055 | 0.95 ± 0.048 | 1.26 ± 0.43 | 1.01 ± 0.078 | 0.992 (active) |
| Cc1cccc2sc(NNC(=O)c3ccc(S(=O)(=O)N4CCc5ccccc5C4)cc3)nc12 | 0.923 ± 0.093 | 0.973 ± 0.063 | 0.93 ± 0.079 | 0.929 ± 0.067 | 1.2 ± 0.2 | 0.93 ± 0.11 | 0.995 (active) |
| CC(C)C(=O)Nc1ccc([N+](=O)[O-])c(C(F)(F)F)c1 | 1.42 ± 0.3 | 1.06 ± 0.077 | 1.25 ± 0.2 | 0.762 ± 0.04 | 0.97 ± 0.11 | 1.04 ± 0.12 | 0.968 (active) |
| CC(=NNC(=O)CNc1ccccc1C)c1ccc(Br)cc1 | 1.09 ± 0.093 | 1.01 ± 0.14 | 1.03 ± 0.098 | 0.998 ± 0.032 | 1.23 ± 0.13 | 1.38 ± 0.19 | 0.982 (active) |
| O=C(NCc1ccco1)C(=Cc1ccc(-c2ccccc2Cl)o1)NC(=O)c1ccccc1 | 0.57 ± 0.044 | 0.745 ± 0.052 | 0.791 ± 0.07 | 0.476 ± 0.022 | 0.859 ± 0.07 | 0.942 ± 0.11 | 0.996 (active) |
